Screening data deposited in PubChem by National Center for Advancing Translational Sciences (NCATS).
Hits are enriched below; roughly 15% of the tested compounds scored in any of these assays.
RORgamma inh: blocks mouse ROR gamma transcriptional activity; P51450; Drosophila S2 Gal4-RORgamma UAS-luciferase reporter, 20 h; Potency, µM (series often up to 53.6 µM), for inactives: at the top dose activity change, negative = inhibition, actives largely listed as inhibitors; hit rate 5.4% among 310,000; AID 2551; also: nearly all actives have a fitted effect of over 60% in size
Target sequence (P51450 whole entry, looked up, the tested form may be a part): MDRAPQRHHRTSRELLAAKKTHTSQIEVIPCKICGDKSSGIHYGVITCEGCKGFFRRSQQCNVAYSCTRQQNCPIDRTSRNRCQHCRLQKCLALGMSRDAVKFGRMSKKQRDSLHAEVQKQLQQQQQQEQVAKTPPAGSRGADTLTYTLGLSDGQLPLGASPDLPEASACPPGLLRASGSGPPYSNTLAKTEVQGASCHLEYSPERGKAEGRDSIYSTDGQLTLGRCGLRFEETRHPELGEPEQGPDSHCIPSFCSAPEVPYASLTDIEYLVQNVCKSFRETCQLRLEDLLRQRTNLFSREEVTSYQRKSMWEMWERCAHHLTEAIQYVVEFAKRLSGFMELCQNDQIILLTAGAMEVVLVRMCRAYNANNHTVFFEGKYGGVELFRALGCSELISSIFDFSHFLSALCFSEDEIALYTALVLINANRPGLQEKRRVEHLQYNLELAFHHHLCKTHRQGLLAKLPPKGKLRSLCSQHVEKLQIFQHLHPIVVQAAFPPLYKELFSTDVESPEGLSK
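A Gal4/UAS one-hybrid system in insect cells: metallothionein-promoter Gal4–ROR gamma fusion plus Photinus luciferase reporter. Copper sulfate 700 uM final, 20 hr ambient incubation, luminescent detection after 10 min with reagent.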
TDP1 cell noCPT: qHTS for Inhibitors of human tyrosyl-DNA phosphodiesterase 1 (TDP1): qHTS in cells in absence of CPT | DT40 Tdp1-/- hTDP1 cells, no CPT, ATP luminescence, 48 h | Potency, µM (series often up to 46.2 µM), inactives show top-dose activity change, negative = growth inhibition, usual class: inhibitors | hit rate 15% among 420,000 | AID 686978, 2013; also: nearly all actives have a fitted effect of over 55% in size
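Seeded 400 DT40-hTDP1 cells/well (vehicle DMSO, no 20 nM CPT); pinned compounds; ≥48 hr at 37 °C; CellTiter-Glo luminescence as viability measure.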
TDP1 cell CPT: growth inhibition of DT40 Tdp1-/-;hTDP1 cells with camptothecin (screen for TDP1 inhibitors). chicken DT40 Tdp1-/-;hTDP1 cells + 20 nM CPT, ATP luminescence, 48 h. Potency, µM (top dose mostly 46.2 µM), without a hit: top-dose activity change, negative = growth inhibition, actives largely listed as inhibitors. hit rate 12% among 420,000; also: nearly all actives have a fitted effect of over 55% in size
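Chicken DT40 Tdp1-/- cells stably complemented with human TDP1 were seeded at 400 cells/well in medium containing 20 nM camptothecin, exposed to pin-transferred compounds, and grown at 37 °C for at least 48 hr. Viability was read as ATP luminescence.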
12-LOX inh: ALOX12 (human) lipoxygenase inhibition; Potency, µM (series often up to 108 µM), inactives show at the highest dose activity change, negative = inhibition, usual class: inhibitors; P18054; purified 12hLO, xylenol orange hydroperoxide absorbance; hit rate 1.1% among 580,000
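Hydroperoxide product was detected by ferrous iron/xylenol orange as the 573 to 405 nm absorbance ratio. Arachidonic acid at 40 uM (final) was turned over for 30 min at room temperature by 150 nM human 12hLO, pH 7.0 Hepes buffer, after 15 min compound preincubation.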
Gal4-VP16 FLuc: Gal4-VP16 reporter inhibition counter-screen; Drosophila S2 Gal4-VP16 UAS-luciferase, luminescence, 20 h; Potency, µM (doses to about 53.6 µM), inactives show top-dose activity, negative = inhibition, usual class: inhibitors; hit rate 3.5% among 310,000; AID 2546;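 also: Gal4-VP16 expression switched on by copper sulfate through the metallothionein promoter; nearly all actives have a fitted effect of over 50% in size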
ELG1 DNA repair: inhibitors of ELG1-dependent DNA repair in HEK293T cells; Potency, µM (titrated, usually from 46.1 µM), for inactives: at the highest dose activity change, negative = inhibition, most hits filed as inhibitors; hit rate 2.3% among 330,000; HEK293T ELG1-luciferase reporter, luminescence, 16 h; DNA damage induced by 5-fluorouridine; also: nearly all actives have a fitted effect of over 55% in size
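DMSO vehicle served as the neutral condition. Each well held 2,000 cells given 5-fluorouridine plus compound; after 16 hr at 37 °C/5% CO2, ONE-Glo was added and luciferase measured 30 min later.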
Numbers without * were called inactive; ? = inconclusive; . = not tested or not shown; [ ] = another dose, or the depositor's remark. Calls follow the shape of the dose curve; as a rule, active = well fitted curve in the direction sought with a large enough effect; inconclusive = small, poorly fitted or top-dose-only effect, or another doubt; inactive = no such curve, though single readings can be large; an effect the other way counts as inactive or inconclusive. % is scaled to controls: 0 for no effect and ±100 for the full control effect; potency is read from the fitted curve at half-maximal effect.

SMILES | RORgamma inh | TDP1 cell noCPT | TDP1 cell CPT | 12-LOX inh | Gal4-VP16 FLuc | ELG1 DNA repair
O=C(Nc1nnc(-c2ccccc2)o1)c1cc(Cl)sc1Cl | 2.2µM* | 9.2µM* | 7.3µM* | 2% | 1.3µM* | 14%
Cn1ccc2c(C(=O)NCc3cccnc3)nc(-c3ccccc3C(F)(F)F)cc21 | . | . | . | 13%[176 µM] | . | .
CC(C)(C)C(=O)NCCc1ccsc1 | . | . | . | 39% | . | .
O=C(c1cc(-c2ccc3c(c2)OCCO3)nc2ccccc12)N1CCOCC1 | . | . | . | -34% | . | .
CCCC(NC(=O)Cn1nnn(-c2ccccc2)c1=O)c1ccccc1 (centres undefined) | . | . | . | -1% | . | .
Cc1cc(Nc2cccc(Cl)c2)c2ccccc2n1 | 4% | 23µM* | 21µM* | 2% | 7% | ?
Cc1cc2ccccc2n1-c1ccc(C(=O)N2CCC(C(=O)NCc3ccc(F)cc3)CC2)s1 | . | 16µM* | 21µM* | -1% | . | .
COc1ccc(CCn2c(-c3cc([N+](=O)[O-])cc([N+](=O)[O-])c3)nc3nc4ccccc4nc32)cc1OC | -7% | 23µM* | ? | 1% | -2% | ?
COC[C@@H]1[C@H](C(=O)Nc2cc(OC)ccc2OC)CCC(=O)N1C | . | . | . | 60% | . | .
CN(C)c1ccc(Nc2nc(N)c3ccccc3n2)cc1 | ? | 13µM* | 26µM* | ? | 3.5µM* | ?
CCCCSc1nnc([C@H](C)NC(=O)OC(C)(C)C)o1 | -33% | -6% | -11% | 10% | -16% | 3%
Cc1nnc2n1C(C)CN(C(=O)COc1ccc(-n3cnnn3)cc1)C2 (centres undefined) | . | . | . | 8% | . | .
COc1ccc(C2C(C#N)=C(C)NC3=C2C(=O)CC(C)(C)C3)cc1OC (centres undefined) | . | . | . | -1% | . | .
Cc1ccc(C)c(NC(=O)C(Cc2ccccc2)n2cccc2)c1 (centres undefined) | . | 16µM* | ? | 0% | . | .
Cc1sc(NC(=O)CC(C)(C)C)c(C#N)c1C | . | . | . | 13µM* | . | .
Cc1ccccc1NC(=S)NCc1ccc2[nH]c3c(c2c1)CCCC3 | 1.6µM* | 21µM* | ? | ? | 3.5µM* | ?
Cc1ccc(/C=C2\C(=O)Nc3ccccc32)o1 | 22% | 3.7µM* | 1.5µM* | ? | 5% | 12%
O=C(Cc1cccs1)Nc1ccc(-c2nc3cc(Cl)ccc3o2)cc1 | . | . | . | 6% | . | .
CNC(=O)CSc1ccccc1OC | . | . | . | -10% | . | .
CC(=O)c1ccc(NS(=O)(=O)c2ccc(N/C=C/C(=O)c3ccc(F)cc3)cc2)cc1 | 39% | ? | ? | -12% | 0% | ?
CC1CCCN(C(=O)CSc2nnc(-c3ccccc3)o2)C1 (centres undefined) | . | . | . | 2% | . | .
CCOC(=O)c1c(NC(=S)Nc2cccnc2)sc(C)c1C | 13µM* | -9% | 7% | ? | ? | ?
CC(=O)c1cccc(NC(=O)COC(=O)c2ccc(C3Nc4ccccc4S(=O)(=O)N3)cc2)c1 (centres undefined) | . | . | . | -13% | . | .
CCn1c(C)c(C(C)=O)c(N2CCN(C(c3ccccc3)c3ccccc3)CC2)nc1=S | ? | 6.5µM* | 9.2µM* | -27% | ? | ?
COc1cc2c(cc1OC)C(c1ccc3c(c1)OCO3)CC(=O)N2 (centres undefined) | -19% | ? | 5% | -13% | -1% | 0%
COc1cc2c(cc1OC)CN(C(=O)c1ccc(N3CCCC3)c([N+](=O)[O-])c1)CC2 | . | 23µM* | 21µM* | ? | . | ?
COc1ccc(CNC(=O)c2c(Nc3ccc(OC)cc3OC)sc(C(=O)c3ccc(Cl)cc3)c2N)cc1 | . | ? | ? | 3% | . | .
